High-throughput results (PubChem)
TWEAK-Fn14 inh: blocks TWEAK-Fn14 interaction in a reporter cell assay. 360,000 tested, 2% active. TWEAK-stimulated Fn14 reporter cells, luciferase luminescence, 8 h. inhibition, % at 10 µM. AID 1159606; in the data active means inhibition above about 50%
TROY signal inh: blocks TROY-dependent signaling in reporter cells. AID 1347056. Q293 LMP1-TROYcd NF-kB luciferase reporter, 4 h. 360,000 tested, 0.98% active. inhibition, % at 10 µM;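 active means compounds whose plate-normalised and pattern-corrected inhibition of the luciferase reporter signal at the single screening dose is 50% or more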
LMP1 NFkB inh: reduces LMP1-driven NF-kappaB luciferase signal | LMP1-induced NF-kappaB luciferase reporter cells, luminescence | inhibition, % at 12.5 µM | 350,000 tested, 0.69% active | AID 504558; in the data active means inhibition above about 41%; inconclusive means no clear call, values can overlap the other calls;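 further: 0% = neutral control wells and 100% = reference inhibitor control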
LGR2 antag: inhibitors of bursicon-induced Drosophila LGR2 receptor cAMP signaling. HEK293 LGR2, CRE-luciferase, bursicon-stimulated, 4 h. inhibition, % at 9.99 µM. 380,000 tested, 0.35% active;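 active means drop in luminescence signal, shown as inhibition above about 50% in the replicate tests, limit read from the data, passing the limit was not always enough; inconclusive means probably only some replicates passing the limit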;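 further: agonist challenge used bursicon conditioned medium at about half maximal strength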
HSF-1 act: increases HSF-1 driven luciferase reporter signal; 300,000 tested, 1.7% active; NIH3T3-HGL HSF-1 luciferase reporter, MG132, 8 h; 100% = twice DMSO control signal; activation, % at 9 µM;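 active means mean replicate activation of at least 50% with a set share of replicates each reaching 50%; inconclusive means only one of those two conditions met; inactive means mean below 50% and too few replicates reaching it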;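 further: 0% = median of the neutral control wells and 100% = twice that signal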
HSF1 inh: HSF1 inhibition | 300,000 tested, 0.77% active | activity change, negative = inhibition, % at 7.5 µM (by protocol) | NIH3T3-HGL HSE-luciferase, MG132-induced, luminescence 8 h; active compounds read low;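 active means more than half of replicate wells show activity change below -50%, luminescence cut by over half; inconclusive means some wells, but at most half, below -50%; inactive means no replicate well below -50%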;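 further: luciferase reports HSF-1 transcriptional activity via heat shock element; 0% = median of DMSO wells and -100% = zero luminescence signal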
* hit, by the source's call; ? = inconclusive; . = no result shown. This is a sample that favours compounds with a hit; in the whole collection about 3.6% have one here.

SMILES | TWEAK-Fn14 inh | TROY signal inh | LMP1 NFkB inh | LGR2 antag | HSF-1 act | HSF1 inh
Cc1nnc(Sc2cc(NCCCO)c([N+](=O)[O-])c3nonc23)s1 | -5.0 | 9.6 | -1.1 | 8.4 | -17.2 | ?
O=C(N/N=C/C(Cl)=C/c1ccccc1)c1ccccc1F | -40.9 | -36.3 | -22.1 | -71.2 | 76.0* | 32.7
Nc1c(Cl)ncnc1N1CCCC1 | -0.6 | -10.2 | -1.2 | -10.7 | 0.7 | -3.1
O=C(Nc1cccc(Cl)c1)N1C[C@H]2[C@@H](c3ccccc31)[C@H](CO)N2Cc1ccccc1Cl | . | . | . | 5.7 | . | .
O=C(/C=C/c1ccccc1)Nc1scc(-c2ccccc2)c1C(=O)O | 51.9* | 26.7 | -0.4 | -9.6 | 30.3 | 19.8
c1ccc(-c2cc3n(c2)CCc2ccccc2-3)cc1 | 83.2* | 23.6 | 31.6 | 65.7* | 15.7 | -0.6
Cc1cc(C(=O)CSc2ccc(F)cc2)cc(C)c1O | 9.0 | -42.3 | 2.8 | -52.2 | 49.4 | 25.0
CCN(CC)C1CCCCC1NS(=O)(=O)c1ccc(Cl)cc1 (stereo unspecified) | 7.0 | -12.3 | 52.4* | 4.5 | 5.7 | 0.5
Nc1ncc(Br)cc1S(=O)(=O)Nc1cc(C(F)(F)F)cc(C(F)(F)F)c1 | 46.7 | 55.5* | 8.3 | ? | -6.5 | -1.6
CC(=NNC(=S)N1CCN(c2ccccn2)CC1)c1nccs1 | 104.3* | 12.8 | 74.3* | . | -134.7 | -134.7
c1ccn(-c2ccc(N3CCOCC3)cc2)c1 | 22.3 | 41.2 | -11.6 | . | -68.5 | -62.5*
CCC(C(=O)Nc1ccc(S(=O)(=O)Nc2ncccn2)cc1)c1ccccc1 (stereo unspecified) | 85.6* | 13.8 | 22.6 | 15.0 | 8.5 | 0.2
COc1ccc(S(=O)(=O)N2CCCC2C(=O)Nc2ccc(C)cc2)cc1 (stereo unspecified) | -11.8 | 7.9 | -1.0 | . | -51.9 | -38.5
Cc1cc([N+](=O)[O-])nn1CC(=O)NC(C)c1ccccc1 (stereo unspecified) | 110.3* | -3.5 | 6.0 | 3.8 | -5.3 | -1.5
COc1cccc(C(=O)c2c(C)c(CCC#N)n3ccccc23)c1OC | 10.7 | 8.5 | 2.3 | 7.1 | 180.3* | 120.0
COc1ccc(C(=O)N2C=Cc3ccccc3C2C#N)cc1 (stereo unspecified) | 14.0 | 5.1 | 9.1 | 0.2 | . | .
CC(C)C(=O)N1CCN(c2ccc(NC(=O)c3ccc4c(c3)OCCO4)cc2Cl)CC1 | 82.3* | 61.1* | 0.0 | 85.0* | 22.6 | 7.5
CCCC(=O)Nc1ccc2c(c1)C(=O)N(C)C[C@H](OC)[C@H](C)CN(Cc1cncnc1)[C@@H](C)CO2 | . | . | . | -2.1 | . | .
CN(c1cccc(NC(=O)CN(c2ccc(F)cc2)S(C)(=O)=O)c1)S(C)(=O)=O | 1.6 | -21.1 | -6.7 | 10.2 | -3.5 | -2.2
C[C@@H]1CCCCO[C@H](CN(C)S(C)(=O)=O)[C@H](C)CN([C@@H](C)CO)C(=O)c2cc(NC(=O)Nc3ccc(F)cc3)ccc2O1 | . | . | . | 13.7 | . | .
COc1ccc(S(=O)(=O)N(C)C[C@@H]2Oc3c(NC(=O)C4CC4)cccc3C(=O)N([C@H](C)CO)C[C@H]2C)cc1 | . | . | . | -4.5 | . | .
O=C(Nc1ccc(F)cc1)N[C@@H]1CC[C@@H](CCNC(=O)c2cc(Cl)cc(Cl)c2)O[C@@H]1CO | . | . | . | 9.8 | . | .
COc1cccc(NC(=O)N2CCCC2C(=O)NC(C)C)c1 (stereo unspecified) | 2.9 | -12.1 | 6.6 | . | -69.9 | -62.6*
C[C@H](NC(=O)C[C@@H]1CC[C@H](NC(=O)CN2CCOCC2)[C@@H](CO)O1)c1ccccc1 | . | . | . | -3.9 | . | .
Cc1cc(NC(=O)CSc2nc(C(C)(C)C)nc3ccccc23)no1 | 19.6 | 21.8 | -1.3 | -15.7 | . | .
SMILES | TWEAK-Fn14 inh | TROY signal inh | LMP1 NFkB inh | LGR2 antag | HSF-1 act | HSF1 inh
O=C1S/C(=C\c2ccc(O)c([N+](=O)[O-])c2)C(=O)N1Cc1cccc([N+](=O)[O-])c1 | 53.0* | 59.1* | 4.4 | 9.7 | 0.7 | -1.4
O=C(NNc1ncnc2ccccc12)c1cccc(Cl)c1 | 20.8 | -19.2 | -10.3 | -4.4 | 59.6* | 20.9
O=C(O)c1ccc(-n2c(O)c(C=C3N=c4ccccc4=N3)sc2=S)cc1 | 53.6* | -6.6 | -7.3 | 1.6 | 22.9 | 16.2
COCC(=O)Nc1ccc2c(c1)OC[C@H](C)N(C(=O)c1cccnc1)C[C@@H](C)[C@@H](OC)CN(C)C2=O | . | . | . | -16.3 | . | .
CCOc1ccc(C2C(=O)N(C3CCCCC3)CC(=O)N2CC2CCCO2)cc1OC (stereo unspecified) | 17.9 | 0.1 | 3.2 | 19.4 | -3.1 | 2.1
CC(C)(C)c1ccc(C(=O)NCCc2ccccc2)cc1 | 58.9* | 43.2 | -31.0 | -21.7 | -39.6 | -30.4
O=C(N/N=C/c1ccccc1)c1ccc(CN2C(=O)c3cccc4cccc2c34)cc1 | 22.8 | 19.4 | 2.3 | 1.6 | 20.1 | -1.2
CC(=O)c1cn(CCOc2cc(C)ccc2C)c2ccccc12 | 100.0* | 0.3 | -0.5 | 12.8 | 4.4 | 0.5
NCC[C@H]1CC[C@@H](NS(=O)(=O)Cc2ccccc2)[C@H](CO)O1 | . | . | . | 5.6 | . | .
N#C/C(=C\c1ccc[nH]1)C(=O)Nc1ccccc1[N+](=O)[O-] | -31.3 | -67.6 | -14.3 | -20.7 | 61.4* | 24.1
Nc1nnc(CCS(=O)(=O)c2cc(Cl)ccc2Cl)s1 | 3.1 | 2.5 | -1.8 | . | 12.9 | 6.1
O=C(Nc1ccc2nc3n(c(=O)c2c1)CCCC3)c1ccccc1F | -29.1 | -11.4 | -0.6 | -7.1 | 10.0 | 1.5
CC(=NNC(=S)Nc1cccc(C)c1)c1ccccn1 | -123.2 | -31.3 | 76.1* | 20.2 | . | .
COc1cc(/C=N/NC(=O)c2cccc([N+](=O)[O-])c2)ccc1OCc1ccc(C)cc1 | -29.5 | -56.7 | -33.5 | . | 68.4* | 46.3
Cc1nn(-c2ccccc2)c(Cl)c1/C=C1\SC(=S)NC1=O | 29.9 | 51.3* | -0.5 | . | -5.2 | -10.6
c1ccc(CSc2ncnc3sccc23)cc1 | 4.8 | 1.1 | 0.2 | -14.6 | 0.6 | -7.0
O=C(Nc1ccc(Cl)cc1)c1cc2c(cc1O)[nH]c1ccccc12 | 81.7* | 55.1* | 17.4 | 27.9 | -7.7 | -1.1
CCOC(=O)/C=C(\C)Sc1cc(O)c2ccccc2c1O | 95.9* | 31.4 | -0.8 | -6.2 | . | .
CN1CCN(CCOc2ccc(Cc3ccccc3)cc2)CC1 | -4.5 | -3.6 | 47.9* | 4.6 | -2.6 | -6.8
Cc1cc(S(=O)(=O)N2CCCC2)ccc1OCC(=O)NCc1ccccn1 | -8.3 | 1.7 | 0.2 | 6.9 | 0.0 | 4.7
O=C(Nc1ccccc1Cl)N1CCN(c2ccccn2)CC1 | 101.1* | -1.3 | 2.9 | 8.9 | 5.2 | 2.7
